# Data from PubChem BioAssay AID1159580 (chemical genetic matrix, 2015).
# Values joined by “and” are separate entries in the source; they are usually repeats but may differ in a detail not shown here. Identical values can stand only once. In all, about 5,500 compounds went through this assay and about 2,000 (36%) were called active. Inconclusive results (about 18%) are left out. The list shows a part of the results. Unmarked numbers belong to inactive results. Cut-off read from the data, not from the text of the source: active = normalized growth mostly below about 0.91 (no sharp cut-off); inconclusive = no clear call, values can overlap the other calls; inactive = mostly above about 0.92.
# Assay: chemical genetic growth profiling, strain panel (AID 1159580);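 note: tested at 20 µM; growth read once vehicle control cultures reached saturation at 30 °C; 1 = growth at the plate median or of vehicle wells; lower values mean less growth of the strain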
# Details: S. cerevisiae deletion strains, growth OD
compound,measurement,setting,value
C[C@H](CCC(=O)O)[C@H]1CCC2C3C(=O)CC4CC(=O)CC[C@]4(C)C3CC(=O)[C@@]21C (some centres not stated),normalized growth,"locus YAL021C, strain ccr4, stronger effect = lower value",0.908
same,normalized growth,"locus YAL026C, strain drs2, stronger effect = lower value",0.99
same,normalized growth,"locus YAL030W, strain snc1, stronger effect = lower value",0.963
same,normalized growth,"locus YBL061C, strain skt5, stronger effect = lower value",0.99
same,normalized growth,"locus YBR009C, strain hhf1, stronger effect = lower value",0.992
same,normalized growth,"locus YBR021W, strain FUR4, stronger effect = lower value",1.01
same,normalized growth,"locus YBR023C, strain chs3, stronger effect = lower value",0.987
same,normalized growth,"locus YBR171W, strain sec66, stronger effect = lower value",0.956
same,normalized growth,"locus YBR229C, strain ROT2, stronger effect = lower value",1.01
same,normalized growth,"locus YBR231C, strain swc5, stronger effect = lower value",0.967
same,normalized growth,"locus YBR279W, strain paf1, stronger effect = lower value",0.994
same,normalized growth,"locus YCL011C, strain gbp2, stronger effect = lower value",0.991
same,normalized growth,"locus YCL016C, strain dcc1, stronger effect = lower value",1.02
same,normalized growth,"locus YCL029C, strain bik1, stronger effect = lower value",1.01
same,normalized growth,"locus YCL061C, strain MRC1, stronger effect = lower value",0.972
same,normalized growth,"locus YCL069W, strain vba3, stronger effect = lower value",0.978
same,normalized growth,"locus YCR088W, strain abp1, stronger effect = lower value",0.987
same,normalized growth,"locus YDL005C, strain med2, stronger effect = lower value",0.952
same,normalized growth,"locus YDL035C, strain GPR1, stronger effect = lower value",1.02
same,normalized growth,"locus YDL040C, strain nat1, stronger effect = lower value",0.976
same,normalized growth,"locus YDL074C, strain BRE1, stronger effect = lower value",1
same,normalized growth,"locus YDL101C, strain DUN1, stronger effect = lower value",1.01
same,normalized growth,"locus YDL134C, strain PPH21, stronger effect = lower value",1.02
same,normalized growth,"locus YDL185W, strain tfp1, stronger effect = lower value",1.01
same,normalized growth,"locus YDL192W, strain arf1, stronger effect = lower value",1
same,normalized growth,"locus YDR001C, strain nth1, stronger effect = lower value",0.969
same,normalized growth,"locus YDR069C, strain doa4, stronger effect = lower value",0.951
same,normalized growth,"locus YDR101C, strain arx1, stronger effect = lower value",1.02
same,normalized growth,"locus YDR137W, strain rgp1, stronger effect = lower value",0.999
same,normalized growth,"locus YDR159W, strain sac3, stronger effect = lower value",0.937
same,normalized growth,"locus YDR162C, strain NBP2, stronger effect = lower value",1.02
same,normalized growth,"locus YDR195W, strain ref2",0.937
same,normalized growth,"locus YDR297W, strain sur2, stronger effect = lower value",0.981
same,normalized growth,"locus YDR318W, strain mcm21, stronger effect = lower value",1
same,normalized growth,"locus YDR334W, strain swr1, stronger effect = lower value",0.957
same,normalized growth,"locus YDR335W, strain msn5, stronger effect = lower value",0.978
same,normalized growth,"locus YDR388W, stronger effect = lower value",1
same,normalized growth,"locus YDR392W, strain spt3, stronger effect = lower value",1.06
same,normalized growth,"locus YDR502C, strain sam2, stronger effect = lower value",0.998
same,normalized growth,"locus YEL003W, strain gim4, stronger effect = lower value",0.979
same,normalized growth,"locus YEL037C, strain rad23, stronger effect = lower value",0.983
same,normalized growth,"locus YEL061C, strain CIN8 (second series), stronger effect = lower value",0.962
same,normalized growth,"locus YEL061C, strain CIN8, stronger effect = lower value",1.01
same,normalized growth,"locus YER015W, strain faa2, stronger effect = lower value",0.991
same,normalized growth,"locus YER016W, strain bim1, stronger effect = lower value",1.04
same,normalized growth,"locus YER110C, stronger effect = lower value",1.01
same,normalized growth,"locus YER111C, strain swi4, stronger effect = lower value",0.974
same,normalized growth,"locus YER155C, strain BEM2 (second series), stronger effect = lower value",0.961
same,normalized growth,"locus YER155C, strain BEM2, stronger effect = lower value",1
same,normalized growth,"locus YER167W, strain BCK2, stronger effect = lower value",1.01
same,normalized growth,"locus YFR010W, strain ubp6, stronger effect = lower value",0.965
same,normalized growth,"locus YGL078C, strain dbp3, stronger effect = lower value",1.01
same,normalized growth,"locus YGL086W, strain mad1, stronger effect = lower value",1.01
same,normalized growth,"locus YGL167C, strain pmr1, stronger effect = lower value",0.947
same,normalized growth,"locus YGL173C, strain kem1, stronger effect = lower value",0.962
same,normalized growth,"locus YGL227W, strain vid30, stronger effect = lower value",0.97
same,normalized growth,"locus YGL240W, strain doc1, stronger effect = lower value",0.948
same,normalized growth,"locus YGL248W, strain PDE1, stronger effect = lower value",1
same,normalized growth,"locus YGL253W, strain hxk2, stronger effect = lower value",1
same,normalized growth,"locus YGR135W, strain pre9, stronger effect = lower value",0.994
same,normalized growth,"locus YGR252W, strain gcn5, stronger effect = lower value",0.972
same,normalized growth,"locus YHR013C, strain ard1, stronger effect = lower value",1
same,normalized growth,"locus YHR027C, strain rpn1, stronger effect = lower value",0.988
same,normalized growth,"locus YHR030C, strain SLT2, stronger effect = lower value",1.01 and 1.03
same,normalized growth,"locus YHR079C, strain IRE1 (second series), stronger effect = lower value",0.997
same,normalized growth,"locus YHR079C, strain IRE1, stronger effect = lower value",1
same,normalized growth,"locus YHR094C, strain hxt1, stronger effect = lower value",1.01
same,normalized growth,"locus YHR129C, strain ARP1, stronger effect = lower value",1.01
same,normalized growth,"locus YHR142W, strain chs7, stronger effect = lower value",0.957
same,normalized growth,"locus YHR200W, strain rpn10, stronger effect = lower value",1
same,normalized growth,"locus YIL066C, strain RNR3, stronger effect = lower value",1.02
same,normalized growth,"locus YIL073C, strain SPO22, stronger effect = lower value",1.01
same,normalized growth,"locus YIL125W, strain kgd1, stronger effect = lower value",1.01
same,normalized growth,"locus YIR030C, strain dcg1, stronger effect = lower value",1.01
same,normalized growth,"locus YJL092W, strain hpr5, stronger effect = lower value",0.971
same,normalized growth,"locus YJL095W, strain BCK1 (second series), stronger effect = lower value",0.969
same,normalized growth,"locus YJL095W, strain BCK1, stronger effect = lower value",1 and 1.02
same,normalized growth,"locus YJL115W, strain asf1, stronger effect = lower value",0.978
same,normalized growth,"locus YJL129C, strain trk1, stronger effect = lower value",0.962
same,normalized growth,"locus YJL134W, strain LCB3, stronger effect = lower value",1.01
same,normalized growth,"locus YJL154C, strain vps35, stronger effect = lower value",0.958
same,normalized growth,"locus YJL164C, strain tpk1, stronger effect = lower value",1.01
same,normalized growth,"locus YJL166W, strain qcr8, stronger effect = lower value",0.916
same,normalized growth,"locus YJL168C, strain set2, stronger effect = lower value",1
same,normalized growth,"locus YJL187C, strain SWE1 (second series), stronger effect = lower value",1.01
same,normalized growth,"locus YJR043C, strain POL32, stronger effect = lower value",1.01
same,normalized growth,"locus YJR066W, strain TOR1, stronger effect = lower value",0.971
same,normalized growth,"locus YJR075W, strain HOC1, stronger effect = lower value",1.02
same,normalized growth,"locus YKL009W, strain mrt4, stronger effect = lower value",0.992
same,normalized growth,"locus YKL068W, stronger effect = lower value",1.01
same,normalized growth,"locus YKL085W, strain MDH1 (second series), stronger effect = lower value",1.02
same,normalized growth,"locus YKL085W, strain MDH1, stronger effect = lower value",1.02
same,normalized growth,"locus YKL160W, strain elf1, stronger effect = lower value",0.985
same,normalized growth,"locus YKR001C, strain vps1, stronger effect = lower value",1.01
same,normalized growth,"locus YKR026C, strain gcn3, stronger effect = lower value",0.972
same,normalized growth,"locus YLL001W, strain dnm1, stronger effect = lower value",0.923
same,normalized growth,"locus YLL026W, stronger effect = lower value",0.987
same,normalized growth,"locus YLL041C, strain sdh2, stronger effect = lower value",0.978
same,normalized growth,"locus YLR027C, strain aat2, stronger effect = lower value",0.993
same,normalized growth,"locus YLR039C, strain RIC1, stronger effect = lower value",0.955
same,normalized growth,"locus YLR058C, strain SHM2, stronger effect = lower value",1.01
same,normalized growth,"locus YLR102C, strain apc9, stronger effect = lower value",0.999
same,normalized growth,"locus YLR113W, strain HOG1, stronger effect = lower value",1.03
same,normalized growth,"locus YLR221C, strain rsa3, stronger effect = lower value",1.04
same,normalized growth,"locus YLR258W, strain gsy2, stronger effect = lower value",0.982
same,normalized growth,"locus YLR262C, strain YPT6 (second series), stronger effect = lower value",0.926
same,normalized growth,"locus YLR262C, strain YPT6, stronger effect = lower value",1.05
same,normalized growth,"locus YLR268W, strain sec22, stronger effect = lower value",1
same,normalized growth,"locus YLR320W, strain mms22, stronger effect = lower value",1
same,normalized growth,"locus YLR330W, strain CHS5, stronger effect = lower value",1.01
same,normalized growth,"locus YLR342W, strain FKS1 (second series), stronger effect = lower value",1
same,normalized growth,"locus YLR342W, strain FKS1, stronger effect = lower value",0.972
same,normalized growth,"locus YLR357W, strain rsc2, stronger effect = lower value",0.917
same,normalized growth,"locus YLR370C, strain arc18, stronger effect = lower value",0.987
same,normalized growth,"locus YLR371W, strain rom2, stronger effect = lower value",1
same,normalized growth,"locus YLR384C, strain iki3, stronger effect = lower value",0.976
same,normalized growth,"locus YLR418C, strain cdc73, stronger effect = lower value",0.981
same,normalized growth,"locus YML016C, strain PPZ1, stronger effect = lower value",1.01
same,normalized growth,"locus YML032C, strain rad52, stronger effect = lower value",0.994
same,normalized growth,"locus YML120C, strain ndi1, stronger effect = lower value",0.967
same,normalized growth,"locus YML124C, strain tub3, stronger effect = lower value",0.995
same,normalized growth,"locus YMR058W, strain fet3, stronger effect = lower value",0.976
same,normalized growth,"locus YMR078C, strain ctf18, stronger effect = lower value",1.01
same,normalized growth,"locus YMR125W, strain sto1, stronger effect = lower value",0.93
same,normalized growth,"locus YMR129W, stronger effect = lower value",0.993
same,normalized growth,"locus YMR205C, strain PFK2, stronger effect = lower value",0.953
same,normalized growth,"locus YMR223W, strain ubp8, stronger effect = lower value",1
same,normalized growth,"locus YMR231W, strain pep5, stronger effect = lower value",0.906 (active)
same,normalized growth,"locus YMR307W, strain GAS1, stronger effect = lower value",1.05
same,normalized growth,"locus YNL067W, strain RPL9B, stronger effect = lower value",1.01
same,normalized growth,"locus YNL071W, strain lat1, stronger effect = lower value",0.975
same,normalized growth,"locus YNL153C, strain GIM3, stronger effect = lower value",0.996
same,normalized growth,"locus YNL183C, strain NPR1, stronger effect = lower value",0.982
same,normalized growth,"locus YNL209W, strain ssb2, stronger effect = lower value",0.99
same,normalized growth,"locus YNL233W, strain BNI4, stronger effect = lower value",1.01
same,normalized growth,"locus YNL248C, strain rpa49, stronger effect = lower value",1
same,normalized growth,"locus YNL250W, strain rad50, stronger effect = lower value",0.995
same,normalized growth,"locus YNL271C, strain bni1, stronger effect = lower value",0.996
same,normalized growth,"locus YNL298W, strain CLA4, stronger effect = lower value",1
same,normalized growth,"locus YNL307C, strain MCK1, stronger effect = lower value",1
same,normalized growth,"locus YNL322C, strain KRE1 (second series), stronger effect = lower value",0.975
same,normalized growth,"locus YNL322C, strain KRE1, stronger effect = lower value",1.02
same,normalized growth,"locus YNR049C, strain mso1, stronger effect = lower value",0.983
same,normalized growth,"locus YNR052C, strain pop2, stronger effect = lower value",1
same,normalized growth,"locus YOL012C, strain htz1",1.17
same,normalized growth,"locus YOL147C, strain pex11, stronger effect = lower value",1.01
same,normalized growth,"locus YOR001W, strain rrp6, stronger effect = lower value",0.965
same,normalized growth,"locus YOR061W, strain CKA2, stronger effect = lower value",1.01
same,normalized growth,"locus YOR069W, strain VPS5, stronger effect = lower value",1.01
same,normalized growth,"locus YOR070C, strain gyp1, stronger effect = lower value",0.995
same,normalized growth,"locus YOR080W, strain dia2, stronger effect = lower value",0.947
same,normalized growth,"locus YOR083W, strain WHI5, stronger effect = lower value",0.964
same,normalized growth,"locus YOR106W, strain vam3, stronger effect = lower value",0.924
same,normalized growth,"locus YOR136W, strain idh2, stronger effect = lower value",1
same,normalized growth,"locus YOR144C, strain elg1, stronger effect = lower value",1.01
same,normalized growth,"locus YOR184W, strain ser1, stronger effect = lower value",0.999
same,normalized growth,"locus YOR231W, strain MKK1, stronger effect = lower value",1.03
same,normalized growth,"locus YOR265W, strain rbl2, stronger effect = lower value",0.971
same,normalized growth,"locus YOR270C, strain vph1, stronger effect = lower value",0.988
same,normalized growth,"locus YOR290C, strain snf2, stronger effect = lower value",1.02
same,normalized growth,"locus YOR316C, strain cot1, stronger effect = lower value",1.01
same,normalized growth,"locus YPL051W, strain arl3, stronger effect = lower value",1.02
same,normalized growth,"locus YPL055C, strain LGE1, stronger effect = lower value",1.02
same,normalized growth,"locus YPL078C, strain atp4, stronger effect = lower value",0.929
same,normalized growth,"locus YPL106C, strain sse1, stronger effect = lower value",0.94
same,normalized growth,"locus YPL240C, strain hsp82, stronger effect = lower value",0.989
same,normalized growth,"locus YPL256C, strain CLN2, stronger effect = lower value",1.04
same,normalized growth,"locus YPR119W, strain clb2, stronger effect = lower value",1.01
same,normalized growth,"locus YPR141C, strain kar3, stronger effect = lower value",1.01
same,normalized growth,"locus YPR163C, strain tif3, stronger effect = lower value",1
same,normalized growth,"locus YPR167C, strain met16, stronger effect = lower value",1
same,normalized growth,"strain wtn01, stronger effect = lower value",0.988
